High-throughput results from PubChem.
HEK cytotox = Cytotoxic Profiling in HEK 293 Cell Line of Diverse Libraries Using Quantitative High-Throughput Screening | HEK 293 viability, ATP luminescence (CellTiter-Glo), 48-72 h | Potency, µM (series often up to 115 µM), inactives show at the top dose activity change, negative = cytotoxicity, most hits filed as inhibitors | 94,000 tested, 6.6% active | AID 1345083, 2018; also: nearly all actives have a fitted effect of over 60% in size
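CellTiter-Glo luminescence (cellular ATP) was read after 48 or 72 hr of compound exposure at 37 degree Celsius. Cells were HEK 293 plated at 250 cells/well.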
NIH3T3 tox = Cytotoxic Profiling in NIH 3T3 Cell Line of Diverse Libraries Using Quantitative High-Throughput Screening | NIH 3T3 viability, CellTiter-Glo ATP luminescence, 48-72 h | 94,000 tested, 4.3% active | Potency, µM (titrated, usually from 96.7 µM), for inactives: at the top dose activity change, negative = cytotoxicity, hits mostly inhibitors; also: nearly all actives have a fitted effect of over 55% in size
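Cytotoxicity is measured as loss of cellular ATP: NIH 3T3 cells (400/well) are exposed to compound for 48 or 72 hr at 37 °C, then CellTiter-Glo luminescence is imaged after 10 min at room temperature.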
FLuc inh = Firefly luciferase inhibition profiling of diverse chemical library using quantitative high-throughput screening; Luciferin 4-monooxygenase (Photinus pyralis), P08659; purified P. pyralis luciferase, luminescence, biochemical; Potency, µM (series often up to 115 µM), usual class: inhibitors; 76,000 tested, 2.5% active; also: nearly all actives have a fitted effect of over 65% in size
Target sequence (P08659 whole entry, looked up): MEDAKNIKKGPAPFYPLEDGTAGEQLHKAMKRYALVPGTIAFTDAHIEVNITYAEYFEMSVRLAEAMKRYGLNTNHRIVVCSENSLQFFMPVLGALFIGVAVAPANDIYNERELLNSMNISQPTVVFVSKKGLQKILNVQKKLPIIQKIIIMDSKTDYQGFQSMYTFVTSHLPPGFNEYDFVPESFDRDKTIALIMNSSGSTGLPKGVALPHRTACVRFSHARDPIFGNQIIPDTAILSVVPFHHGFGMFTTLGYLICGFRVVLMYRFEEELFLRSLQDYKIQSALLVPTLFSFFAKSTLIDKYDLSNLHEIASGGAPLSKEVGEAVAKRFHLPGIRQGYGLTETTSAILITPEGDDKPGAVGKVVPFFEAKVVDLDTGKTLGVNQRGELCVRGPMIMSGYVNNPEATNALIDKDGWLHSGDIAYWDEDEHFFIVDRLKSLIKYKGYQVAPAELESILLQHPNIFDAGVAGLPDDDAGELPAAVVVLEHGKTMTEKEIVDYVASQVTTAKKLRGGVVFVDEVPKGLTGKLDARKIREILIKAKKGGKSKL
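Inhibitors were tested against purified firefly luciferase in a biochemical, low-substrate format (both substrates at 10uM) and luminescence measured with a CCD imager.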
hNpr1 antagonist = Natriuretic polypeptide receptor (hNpr1) antagonism - Primary qHTS; Potency, µM (titrated, usually from 46.3 µM), inactives show at the top dose activity change, negative = inhibition, usual class: inhibitors; 76,000 tested, 1.6% active; HEK293 hNpr1 GloSensor cGMP, ANP-stimulated luminescence; calls by dose curve; also: nearly all actives have a fitted effect of over 60% in size
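Compound pre-incubated 30 min at room temperature on GloSensor-loaded HEK293 cells stably carrying hNpr1 and the pGS-40F cGMP biosensor. Stimulation uses hNppA at 0.1 nM final; luminescence is taken at baseline and 20 min post-agonist.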
* marks the source's active call; other numbers are inactive results; [ ] = another dose, or the depositor's remark. Rows were chosen to be rich in hits. Some 11% of all compounds tested hit in one or more screens of this group. Unless noted, calls follow the shape of the dose curve; as a rule, active = well fitted curve in the direction sought with a large enough effect; inconclusive = small, poorly fitted or top-dose-only effect, or another doubt; inactive = no such curve, though single readings can be large; an effect the other way counts as inactive or inconclusive. % is scaled to controls: 0 for no effect and ±100 for the full control effect; potency is read from the fitted curve at half-maximal effect.

How did Cc1ccc(C(=O)N2CCc3nc(C4CC4)nc(-c4ccc(Cl)cc4)c3CC2)cc1 do in these assays?
HEK cytotox: -12.6%; NIH3T3 tox: -18.1%; FLuc inh: inactive; hNpr1 antagonist: 6.0%

How did COc1ccc(C2(C(=O)NC(C)CCc3ccccc3)CCOCC2)cc1 (stereo unspecified) do in these assays?
HEK cytotox: -20.6%; NIH3T3 tox: inconclusive

What do the screens show for `CSc1cccc(NC(=O)N2CCC(c3cc(-c4cccc(C)c4)n[nH]3)CC2)c1`?
HEK cytotox: 44.7µM*; NIH3T3 tox: 17.8µM*; FLuc inh: inactive; hNpr1 antagonist: -20.1%

How did CCc1cccc(NC(=O)C2CCN(C(=O)c3ncn4c3COC(c3ccc(OC)cc3)C4)CC2)c1 (stereo unspecified) do in these assays?
HEK cytotox: -4.1%; NIH3T3 tox: -2.1%; FLuc inh: inconclusive; hNpr1 antagonist: 0.6%

Results for O=C(Nc1ccc(Cl)cc1)N1CCc2nc(C3CC3)nc(-c3ccc(Cl)cc3)c2C1 ?
HEK cytotox: 28.2µM*; NIH3T3 tox: inconclusive; FLuc inh: inactive; hNpr1 antagonist: 1.4%

Results for COc1ccc(-c2ccnc(-c3nnc(C)n3C(C)C)c2)cc1OC ?
HEK cytotox: -11.2%[172 µM]; NIH3T3 tox: 100µM*; FLuc inh: inactive; hNpr1 antagonist: 2.3%[70.6 µM]

Results for COc1ccccc1C(=O)Nc1ccc2ncnc(N3CCCCC3)c2c1 ?
HEK cytotox: 39.8µM*; NIH3T3 tox: inconclusive; FLuc inh: inactive; hNpr1 antagonist: inconclusive

What do the screens show for `Cc1nc(N2CCC(NC(=O)c3cccc4[nH]ccc34)CC2)cc(C(F)(F)F)n1`?
HEK cytotox: inconclusive; NIH3T3 tox: inconclusive; FLuc inh: inactive; hNpr1 antagonist: -26.4%

Results for CCc1ccc(NC(=O)Cn2c(N3CCN(c4ccccc4)CC3)nc(C)cc2=O)cc1 ?
HEK cytotox: inconclusive; NIH3T3 tox: -21.0%; FLuc inh: inactive; hNpr1 antagonist: -1.8%

What do the screens show for `CC(C)NC(=O)c1ccccc1OCC1CCCN(Cc2ccc(F)cc2)C1` (stereo unspecified)?
HEK cytotox: 39.8µM*; NIH3T3 tox: inconclusive; FLuc inh: inactive; hNpr1 antagonist: 3.9%

How did CN1[C@@H](CCC(=O)NCc2cccs2)CNC(=O)[C@@H]2[C@H]1CCN2Cc1cccs1 do in these assays?
HEK cytotox: -15.0%[172 µM]; NIH3T3 tox: -18.5%[174 µM]; FLuc inh: inactive; hNpr1 antagonist: -0.6%[70.6 µM]

How did COc1ccccc1CN1Cc2cc(NS(=O)(=O)c3ccc(C)c(F)c3)ccc2OC(C)C1=O (stereo unspecified) do in these assays?
HEK cytotox: inconclusive; NIH3T3 tox: inconclusive; FLuc inh: inactive; hNpr1 antagonist: -14.0%

What do the screens show for `O=C(Nc1ccc(-c2nnc3n2CCCC3)cc1)c1ccco1`?
HEK cytotox: 0.6%; NIH3T3 tox: 3.3%; FLuc inh: inactive; hNpr1 antagonist: -3.4%

What do the screens show for `CCc1cccc(NC(=O)Cn2c(Nc3cc(C)cc(C)c3)nc(C)cc2=O)c1`?
HEK cytotox: 39.8µM*; NIH3T3 tox: -13.7%; FLuc inh: inactive; hNpr1 antagonist: -1.6%

Results for COc1cc(OC)cc(C(=O)N2CCC(c3n[nH]c(=O)n3Cc3ccc(F)cc3)CC2)c1 ?
HEK cytotox: 0.6%; NIH3T3 tox: 17.8µM*; FLuc inh: inactive; hNpr1 antagonist: 0.0%

What do the screens show for `COc1ccc(-c2nc(-c3c(C)noc3C)cc3c2cc(-c2ccccc2)n3C)cn1`?
HEK cytotox: inconclusive; NIH3T3 tox: 50.1µM*; FLuc inh: inactive; hNpr1 antagonist: -17.4%[70.6 µM]

How did CCOc1ccccc1NC(=O)N1CC(n2cc(C(=O)N(C)C)nn2)C1 do in these assays?
HEK cytotox: -3.7%; NIH3T3 tox: -14.7%

What do the screens show for `CC1(C(=O)NCc2ccncc2)CCCc2cnc(Nc3ccccc3)nc21` (stereo unspecified)?
HEK cytotox: -23.5%[172 µM]; NIH3T3 tox: 100µM*; FLuc inh: inactive; hNpr1 antagonist: 0.0%[70.6 µM]

Results for CCCn1ncc(NC(=O)c2cccc(CN3CCC[C@@H]3COC)c2)n1 ?
HEK cytotox: -11.5%; NIH3T3 tox: -8.0%; FLuc inh: inconclusive; hNpr1 antagonist: -5.8%
